Holding throughout (settings): mRNA level, 48 h; actives raise or lower the signal
Read-out in one assay: CYP2C9 (gene 1559)
Description: LTEA_HepaRG_CYP2C9: Life Technologies and Expression Analysis (LTEA) Assay for CYP2C9 using HepaRG (AID 2283484). The method in brief:
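Eight-point concentration-response (highest 100 uM, half-log dilutions) in HepaRG cells for 48 h; CYP2C9 expression by qRT-PCR normalized to ACTB, GAPDH, POLR2A. Bidirectional fit, DMSO baseline.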

Read-out in the next assay: CYP2E1 (gene 1571)
Briefly: LTEA_HepaRG_CYP2E1: Life Technologies and Expression Analysis (LTEA) Assay for CYP2E1 using HepaRG (AID 2283485). The method in brief: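 Assay uses 48 h exposure of HepaRG hepatic cells, eight concentrations to 100 uM. Expression of CYP2E1 is quantified by TaqMan qRT-PCR with ACTB, GAPDH and POLR2A normalization; curves fitted in both directions relative to vehicle.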

Read-out in another assay: CYP4A11 (gene 1579)
Description: LTEA_HepaRG_CYP4A11: Life Technologies and Expression Analysis (LTEA) Assay for CYP4A11 using HepaRG (AID 2283486). An outline of the steps: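 CYP4A11 transcript levels were quantified by TaqMan qRT-PCR after HepaRG human liver cells were treated for 48 hours with test chemicals (top 100 uM, half-log dilutions, 0.5% DMSO). Gain or loss of signal was fitted relative to DMSO.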

Read-out in assay [1]: Cytochrome P450 3A4 (Homo sapiens) (UniProt P08684)
Briefly: LTEA_HepaRG_CYP3A4: Life Technologies and Expression Analysis (LTEA) Assay for CYP3A4 using HepaRG (AID 2283487). An outline of the steps: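 CYP3A4 transcript measured by TaqMan qRT-PCR and normalized to three housekeeping genes after 48 h chemical exposure of human HepaRG cells. Top concentration 100 uM, half-log steps, 0.5% DMSO vehicle; gain or loss fitted against DMSO baseline.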

Read-out in assay [2]: DNA damage-inducible transcript 3 (DDIT3), DDIT3 (gene 1649)
Description: LTEA_HepaRG_DDIT3: Life Technologies and Expression Analysis (LTEA) Assay for DNA damage-inducible transcript 3 (DDIT3) using HepaRG (AID 2283488). An outline of the steps:
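Eight-point concentration-response (100 uM highest, half-log dilutions) in HepaRG, 48 h, duplicate wells. Endpoint: qRT-PCR mRNA, normalized (ACTB, GAPDH, POLR2A), bidirectional fitting with DMSO as baseline.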

Read-out in assay [3]: Pro-epidermal growth factor (Homo sapiens) (UniProt P01133)
Briefly: LTEA_HepaRG_EGF: Life Technologies and Expression Analysis (LTEA) Assay for Epidermal growth factor (EGF) using HepaRG (AID 2283489). The method in brief: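 qRT-PCR readout of EGF transcript after 48 h chemical exposure of HepaRG cells; eight concentrations from 100 uM down in half-log steps, duplicate wells, 0.5% DMSO vehicle. Bidirectional curve fitting against DMSO baseline.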

Read-out in assay [4]: Early growth response protein 1 (EGR1) transcription factor, EGR1 (gene 1958)
Briefly: LTEA_HepaRG_EGR1: Life Technologies and Expression Analysis (LTEA) Assay for Early growth response protein 1 (EGR1) transcription factor using HepaRG (AID 2283490). An outline of the steps: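 EGR1 expression change in human HepaRG after 48 h chemical exposure, assessed by housekeeping-normalized qRT-PCR; concentration-response up to 100 uM, fitted in both directions against DMSO controls.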

Read-out in assay [5]: Ezrin (EZR), EZR (gene 7430)
Briefly: LTEA_HepaRG_EZR: Life Technologies and Expression Analysis (LTEA) Assay for Ezrin (EZR) using HepaRG (AID 2283491). An outline of the steps:
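HepaRG, 48 h chemical exposure, 8-pt half-log series from 100 uM, 0.5% DMSO vehicle, duplicates. Read-out: EZR mRNA by TaqMan qRT-PCR (Fluidigm array), housekeeping-normalized; bidirectional curve fit vs DMSO baseline.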

Read-out in the next assay: CYP3A5 (gene 1577)
Description: LTEA_HepaRG_CYP3A5: Life Technologies and Expression Analysis (LTEA) Assay for CYP3A5 using HepaRG (AID 2283493). The method in brief: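 Readout was CYP3A5 mRNA by qRT-PCR. HepaRG cultures were exposed for 48 h in serum-free induction medium to chemicals at up to 100 uM, and responses were fitted in both directions relative to DMSO vehicle.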

Read-out in assay [6]: Fatty Acid-Binding Protein 1 (FABP1), FABP1 (gene 2168)
Description: LTEA_HepaRG_FABP1: Life Technologies and Expression Analysis (LTEA) Assay for Fatty Acid-Binding Protein 1 (FABP1) using HepaRG (AID 2283494). The method in brief:
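Values reflect bidirectional concentration-response fitting of FABP1 mRNA change against 0.5% DMSO controls. Human HepaRG cultures received eight half-log doses (top 100 uM) for 48 h; expression quantified by TaqMan qRT-PCR with housekeeping-gene normalization.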

Read-out in assay [7]: Cytochrome P450 4A22 (Homo sapiens) (UniProt Q5TCH4)
Description: LTEA_HepaRG_CYP4A22: Life Technologies and Expression Analysis (LTEA) Assay for Cytochrome P450 4A22 (CYP4A22) using HepaRG (AID 2283495). An outline of the steps:
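HepaRG, 48 h post-plating -> serum-free induction medium; dosed 48 h, duplicate, 8 conc. (100 uM top, half-log), 0.5% DMSO. Readout: CYP4A22 mRNA by qRT-PCR, ACTB/GAPDH/POLR2A normalization; gain/loss fit relative to DMSO.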

Read-out in assay [8]: Cytochrome P450 7A1 (Homo sapiens) (UniProt P22680)
Description: LTEA_HepaRG_CYP7A1: Life Technologies and Expression Analysis (LTEA) Assay for Cytochrome P450 7A1 (CYP7A1) using HepaRG (AID 2283496). An outline of the steps: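 Using 0.5% DMSO as vehicle and baseline, chemicals were tested in duplicate over an 8-point range from 100 uM on HepaRG cells for 48 h; qRT-PCR signals were normalised to ACTB, GAPDH and POLR2A.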

Read-out in assay [9]: Glutathione S-Transferase (GSTA2), GSTA2 (gene 2939)
Briefly: LTEA_HepaRG_GSTA2: Life Technologies and Expression Analysis (LTEA) Assay for Glutathione S-Transferase (GSTA2) using HepaRG (AID 2283497). An outline of the steps:
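Oxidative-stress marker GSTA2 is quantified by TaqMan qRT-PCR in HepaRG cultures treated 48 h across an eight-point range to 100 uM. Expression is normalized to endogenous controls and compared with 0.5% DMSO vehicle.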

Read-out in assay [10]: Glutamate-cysteine ligase catalytic (GCLC), GCLC (gene 2729)
Description: LTEA_HepaRG_GCLC: Life Technologies and Expression Analysis (LTEA) Assay for Glutamate-cysteine ligase catalytic (GCLC) using HepaRG (AID 2283498). An outline of the steps:
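Oxidative-stress marker GCLC is measured as mRNA change in human HepaRG liver cells after 48 h chemical treatment in 0.5% DMSO, eight concentrations from 100 uM. Activity is fitted bidirectionally against vehicle.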

Read-out in assay [11]: growth arrest and DNA damage 45 (GADD45G), GADD45G (gene 10912)
Briefly: LTEA_HepaRG_GADD45G: Life Technologies and Expression Analysis (LTEA) Assay for growth arrest and DNA damage 45 (GADD45G) using HepaRG (AID 2283499). An outline of the steps:
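HepaRG, 48 h exposure, top 100 uM, half-log 8-point series, 0.5% DMSO vehicle, duplicates. Readout: GADD45G transcript by qRT-PCR (Fluidigm array), housekeeping-normalised (ACTB/GAPDH/POLR2A). Bidirectional curve fit vs DMSO baseline.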

Read-out in assay [12]: Glutamate-cysteine ligase regulatory (GCLM), GCLM (gene 2730)
Briefly: LTEA_HepaRG_GCLM: Life Technologies and Expression Analysis (LTEA) Assay for Glutamate-cysteine ligase regulatory (GCLM) using HepaRG (AID 2283500). The method in brief: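 In this multiplexed HepaRG gene-expression assay, GCLM mRNA change after 48 h treatment (8 concentrations, max 100 uM) was scored against DMSO by bidirectional curve fitting.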

Read-out in assay [13]: Glutathione S-transferase M3 (GSTM3), GSTM3 (gene 2947)
Briefly: LTEA_HepaRG_GSTM3: Life Technologies and Expression Analysis (LTEA) Assay for Glutathione S-transferase M3 (GSTM3) using HepaRG (AID 2283501). An outline of the steps: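 qRT-PCR read-out of GSTM3 transcript, normalized to three housekeeping genes, from human HepaRG cells after 48 h chemical exposure. Eight-point half-log series, top 100 uM, 0.5% DMSO vehicle; gain or loss fitted relative to DMSO baseline.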

Read-out in assay [14]: Heat shock 70 kDa protein 1 (HSPA1A), gene 3303
Briefly: LTEA_HepaRG_HSPA1A: Life Technologies and Expression Analysis (LTEA) Assay for Heat shock 70 kDa protein 1 (HSPA1A) using HepaRG (AID 2283502). The method in brief:
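An oxidative-stress marker readout: HepaRG cells treated 48 h in duplicate with an eight-point series (highest 100 uM) had HSPA1A mRNA quantified by TaqMan qRT-PCR. Activity was fitted in both directions using 0.5% DMSO as baseline.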

Read-out in assay [15]: Hypoxia-inducible factor 1-alpha (Homo sapiens) (UniProt Q16665)
Briefly: LTEA_HepaRG_HIF1A: Life Technologies and Expression Analysis (LTEA) Assay for Hypoxia-inducible factor 1 (HIF1A) Trancription factor using HepaRG (AID 2283503).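 Further: HIF1A transcript by TaqMan qRT-PCR normalized to ACTB GAPDH and POLR2A.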 The method in brief: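 Gain- or loss-of-signal HIF1A mRNA changes are fitted against a DMSO baseline. HepaRG cultures receive eight concentrations, highest 100 uM, for 48 h in serum-free induction medium with 0.5% DMSO.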

Active and inactive are the calls of the source. How the source made its calls: active means hit-call score of the fitted dose curve at least 0.9, where 1 is the maximum; inactive means score below 0.9.

Chain of Hypoxia-inducible factor 1-alpha (Homo sapiens) (Q16665 whole entry, looked up): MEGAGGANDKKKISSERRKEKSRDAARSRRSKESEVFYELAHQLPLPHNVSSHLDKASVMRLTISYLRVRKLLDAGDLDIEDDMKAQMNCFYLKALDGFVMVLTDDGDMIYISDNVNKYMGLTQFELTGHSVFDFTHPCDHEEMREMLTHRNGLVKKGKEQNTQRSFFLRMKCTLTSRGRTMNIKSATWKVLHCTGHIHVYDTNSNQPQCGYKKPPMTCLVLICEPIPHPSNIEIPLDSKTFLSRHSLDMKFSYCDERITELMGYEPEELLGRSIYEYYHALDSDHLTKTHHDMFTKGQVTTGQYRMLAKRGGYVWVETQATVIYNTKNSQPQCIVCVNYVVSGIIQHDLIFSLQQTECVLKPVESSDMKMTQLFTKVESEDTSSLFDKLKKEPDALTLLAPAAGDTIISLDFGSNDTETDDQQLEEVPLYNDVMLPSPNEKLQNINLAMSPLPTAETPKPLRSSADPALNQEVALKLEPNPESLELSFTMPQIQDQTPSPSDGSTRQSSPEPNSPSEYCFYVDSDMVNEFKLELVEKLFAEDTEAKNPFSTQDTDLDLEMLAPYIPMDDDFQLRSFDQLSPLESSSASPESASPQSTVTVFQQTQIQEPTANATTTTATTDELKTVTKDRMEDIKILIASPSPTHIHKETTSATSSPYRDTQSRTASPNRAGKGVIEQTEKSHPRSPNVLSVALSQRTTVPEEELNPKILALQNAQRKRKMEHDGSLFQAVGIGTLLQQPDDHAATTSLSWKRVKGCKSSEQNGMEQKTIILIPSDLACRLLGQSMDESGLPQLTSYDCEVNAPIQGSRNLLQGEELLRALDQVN
Chain of Cytochrome P450 3A4 (Homo sapiens) (P08684 whole entry, looked up): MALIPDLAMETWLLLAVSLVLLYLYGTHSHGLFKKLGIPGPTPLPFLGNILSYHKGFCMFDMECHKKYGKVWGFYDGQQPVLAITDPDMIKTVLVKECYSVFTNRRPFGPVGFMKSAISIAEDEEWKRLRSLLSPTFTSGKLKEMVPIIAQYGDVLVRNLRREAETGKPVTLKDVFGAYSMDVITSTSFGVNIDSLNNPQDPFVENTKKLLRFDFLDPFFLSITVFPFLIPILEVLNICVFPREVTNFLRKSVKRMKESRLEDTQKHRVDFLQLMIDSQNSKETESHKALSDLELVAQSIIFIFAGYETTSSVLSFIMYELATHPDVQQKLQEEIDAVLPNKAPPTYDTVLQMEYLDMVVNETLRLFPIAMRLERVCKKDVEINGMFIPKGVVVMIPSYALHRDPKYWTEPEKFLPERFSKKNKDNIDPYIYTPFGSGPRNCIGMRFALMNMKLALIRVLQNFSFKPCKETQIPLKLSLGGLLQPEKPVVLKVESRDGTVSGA

The AC50 is the concentration giving half of the maximal activity seen. Consider `Cc1cccc(N)c1N`, for which the concentration at half-maximal activity (AC50) was 50 µM (active) in the assay with CYP2C9 (gene 1559); 58.1 µM (active) in the assay with CYP2E1 (gene 1571); 86.1 µM (active) with CYP4A11 (gene 1579); 11.1 µM (active) in the assay with CYP3A5 (gene 1577); 62.6 µM (active) in [6]; 50 µM (active) in assay [7]. For the same compound, the concentration at half-maximal activity (AC50) in [8] is 46 µM (active); in assay [9], 50 µM (active); in assay [11], 50 µM (active). Besides, the compound was called inactive in assay [1], in assay [2], in assay [3], in [4], in assay [5] and in [10]. Besides, the result in [12], in [13] and in assay [14] was inactive.
In the case of `CCCCCOC(=O)c1ccccc1C(=O)OCCCCC`, the call (with CYP2C9 (gene 1559); with CYP2E1 (gene 1571); in assay [1]; in assay [2]; in assay [3]; in assay [4]) was inactive. In addition, the compound was called inactive (in assay [5]; in the assay with CYP3A5 (gene 1577); in [6]; in [8]; in [9]; in assay [10]). Also, the compound was called inactive in assay [11], in assay [12], in assay [13] and in assay [14]. Besides, the AC50 is 50 µM (active) in the assay with CYP4A11 (gene 1579) and 79.7 µM (active) in [7].
In the case of `CC(C)(O)c1cnn2c(-c3ccc(F)c(-c4c(F)cccc4C#N)c3)cnc2n1`, the half-maximal activity concentration (AC50) with CYP2C9 (gene 1559) is 0.291 µM (active); with CYP2E1 (gene 1571), 4.43 µM (active); with CYP4A11 (gene 1579) it was 1.51 µM (active); in assay [1], 0.263 µM (active); in assay [6], 1.57 µM (active); in [7], 1.71 µM (active). For the same compound, the AC50 in [8] is 4.14 µM (active). For the same compound, the compound was classed as inactive (in assay [2]; in assay [3]; in assay [4]; in [5]; with CYP3A5 (gene 1577); in [9]). In addition, the compound was classed as inactive in assay [10], in assay [11], in assay [12], in [13], in [14] and in assay [15].
Take `CCCCCCCCOC(=O)c1ccc(C(=O)OCCCCCCCC)c(C(=O)OCCCCCCCC)c1`: the outcome (in the assay with CYP2C9 (gene 1559); with CYP2E1 (gene 1571); with CYP4A11 (gene 1579); in assay [1]; in assay [2]; in assay [3]) was inactive. The call (in assay [4]; in assay [5]; in the assay with CYP3A5 (gene 1577); in [6]; in assay [7]; in [8]) was inactive. In addition, the outcome in assay [9], in assay [10], in [11], in assay [12], in assay [13] and in assay [14] was inactive. In addition, the result in assay [15] was inactive.
As for `CC(C)(C)OOC(C)(C)CCC(C)(C)OOC(C)(C)C`, the call (with CYP2C9 (gene 1559); with CYP2E1 (gene 1571); in the assay with CYP4A11 (gene 1579); in [1]; in [2]; in [3]) was inactive. For the same compound, the compound was classed as inactive (in assay [4]; in [5]; with CYP3A5 (gene 1577); in assay [6]; in assay [7]; in assay [8]). For the same compound, the compound was called inactive in assay [9], in assay [10], in [11], in [12], in [13] and in assay [14]. Besides, the compound was classed as inactive in [15].
For `Nc1cc(Cl)cc(C(=O)O)c1Cl`, the compound was called inactive (with CYP2C9 (gene 1559); with CYP2E1 (gene 1571); in [1]; in assay [2]; in [3]; in assay [4]). The compound was called inactive (in [5]; with CYP3A5 (gene 1577); in assay [6]; in [7]; in assay [8]; in assay [9]). The call in [10], in assay [11], in [12], in [13], in [14] and in assay [15] was inactive. Besides, the concentration at half-maximal activity (AC50) in the assay with CYP4A11 (gene 1579) is 50 µM (active).
For the compound `Nc1ccc(Oc2ccc(N)cc2)cc1`, the outcome (with CYP2C9 (gene 1559); with CYP2E1 (gene 1571); with CYP4A11 (gene 1579); in [1]; in assay [2]; in [3]) was inactive. The call (in assay [4]; in assay [5]; with CYP3A5 (gene 1577); in [7]; in assay [8]; in assay [9]) was inactive. The call in [10], in assay [11], in assay [12], in assay [13], in assay [14] and in assay [15] was inactive. For the same compound, the concentration at half-maximal activity (AC50) in assay [6] was 50 µM (active).

(Values after PubChem BioAssay (EPA / NIEHS).)
